Experiment [1] is described as follows: AP1 Signaling Pathway (AID 357).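 Also: ME-180 reporter cells stimulated with EGF at its EC50 level; % is scaled to controls: 0 for no effect and ±100 for the full control effect.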 The settings on record: ME-180 AP-1-bla reporter, EGF-induced, beta-lactamase ratio, 5 h; at 17.2 µM (top of the series) unless noted. In a few lines:
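A ratiometric CCF4 readout (405 nm excitation; 460 and 530 nm emission) quantified AP-1-driven beta-lactamase in ME-180 cells after 5 h with compound and EC50 EGF; AC50 values were derived for activators and inhibitors.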

A short description of experiment [2]: NFAT Signaling Pathway (AID 444).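 Also: carbachol stimulus at about its EC50 of 1 µM final; % is scaled to controls: 0 for no effect and ±100 for the full control effect.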 The settings on record: Jurkat NFAT-bla M1, carbachol, beta-lactamase ratio, 5 h; at 17.2 µM (top of the series) unless noted. The method, boiled down: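 Jurkat cells with NFAT-driven β-lactamase reporter and co-expressed M1 receptor, stimulated with carbachol (final 1 uM, ~EC50), compound titration, 5 h at 37 °C. CCF4 loaded 1 h at RT; 460/530 nm ratio gave %activity and AC50.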

Experiment [3] is described as follows: Stat Signaling Pathway (AID 446).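 Also: ME-180 cervical cancer cells given 40 pM IL-6 alongside compound; SIE-controlled beta-lactamase reporter measured as 460/530 nm FRET emission ratio; % is scaled to controls: 0 for no effect and ±100 for the full control effect.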 The following applies: ME-180 (cervical carcinoma) SIE beta-lactamase reporter, IL-6 stimulated, 5 h; at 17.2 µM (top of the series) unless noted. In a few lines: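 Compound effects on IL-6-induced STAT reporter activity were measured in ME-180 cells. After overnight culture, cells were co-treated with 40 pM IL-6 for 5 hrs before beta-lactamase substrate loading at room temperature.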

The target of experiment [4] is Glucocorticoid receptor (Homo sapiens) (UniProt P04150). Nature of the experiment: GR-GFP Redistribution (AID 450;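 active = compounds whose dose series gives a full or clear partial fitted curve of increased nuclear translocation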; also: potency is read from the fitted curve at half-maximal effect). The following applies: U2OS GR-GFP nuclear translocation, laser cytometry, 2 h; series mostly up to 20.6 µM.
Chain of Glucocorticoid receptor (Homo sapiens) (P04150 whole entry, looked up): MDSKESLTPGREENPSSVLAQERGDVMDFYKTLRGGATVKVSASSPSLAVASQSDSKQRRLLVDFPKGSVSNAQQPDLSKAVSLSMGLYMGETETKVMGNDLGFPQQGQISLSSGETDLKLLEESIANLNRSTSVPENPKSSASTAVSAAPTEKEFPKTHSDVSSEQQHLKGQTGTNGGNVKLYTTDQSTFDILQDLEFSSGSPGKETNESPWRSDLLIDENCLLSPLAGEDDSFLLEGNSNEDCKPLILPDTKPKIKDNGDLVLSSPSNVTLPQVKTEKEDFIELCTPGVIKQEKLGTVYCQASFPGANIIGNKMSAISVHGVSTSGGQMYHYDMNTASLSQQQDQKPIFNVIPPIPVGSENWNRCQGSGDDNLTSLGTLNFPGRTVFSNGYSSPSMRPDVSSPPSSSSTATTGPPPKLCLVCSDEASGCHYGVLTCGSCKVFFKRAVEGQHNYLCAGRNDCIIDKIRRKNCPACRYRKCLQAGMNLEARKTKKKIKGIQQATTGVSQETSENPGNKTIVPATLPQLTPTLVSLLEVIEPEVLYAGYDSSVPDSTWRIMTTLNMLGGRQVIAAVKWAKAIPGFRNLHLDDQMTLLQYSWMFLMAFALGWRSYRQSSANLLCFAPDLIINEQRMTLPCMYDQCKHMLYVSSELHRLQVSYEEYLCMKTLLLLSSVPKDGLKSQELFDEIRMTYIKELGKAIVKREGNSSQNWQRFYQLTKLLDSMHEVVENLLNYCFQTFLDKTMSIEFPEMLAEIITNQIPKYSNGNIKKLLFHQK
The target is the same in experiment [5]. In words: GR-EFC Redistribution (AID 451; calls by dose curve; also: potency is read from the fitted curve at half-maximal effect). The following applies: CHO-K1 GR-EFC translocation, beta-gal luminescence, 2 h. In a few lines:
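CHO-K1 cells expressing nuclear EA and GR-ED fragments of b-gal; compounds titrated up to 46 uM final, 2 h at 37 C. GR nuclear translocation read as complemented b-gal luminescence after 1 h RT detection.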

In experiment [6] the target is Mitogen-activated protein kinase 10 (Mus musculus) (UniProt Q61831). In words: JNK3 AlphaScreen Assay (AID 530).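 Also: kinase came from lysate of stimulated human HepG2 cells; signal reports phosphorylation of biotinylated GST-cJun 1-79 at Ser73 with 10 µM ATP; % is scaled to controls: 0 for no effect and ±100 for the full control effect.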 The following applies: JNK3 lysate, c-Jun phosphorylation; series mostly up to 57.1 µM. In a few lines: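 HepG2 lysate (IL-1b/TNFa pre-activated) + biotin-GST-cJun 1-79 + anti-pSer73 cJun; cpd titration, 15 min RT; ATP 10 uM start; Tris pH 7.6, MgCl2, DTT, vanadate; beads in EDTA buffer; AlphaScreen.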

For experiment [7], the target named is Guanine nucleotide-binding protein G(i) subunit alpha-1 (Homo sapiens) (UniProt P63096). Nature of the experiment: qHTS Assay for Inhibitors of RGS12 GoLoco Motif Activity (Green Fluorophore) (AID 879; active = well fitted curve in the direction sought with a large enough effect; an effect the other way counts as inactive or inconclusive;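 also: 0% = labeled peptide with Gαi1 and full inhibition = labeled peptide alone without protein; negative values mean loss of peptide binding seen as reduced polarization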). The settings on record: Galphai1/FITC-RGS12 GoLoco peptide, fluorescence polarization; series mostly up to 57.1 µM. In a few lines:
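A drop in FITC polarization marked displacement of the FITC-tagged RGS12 GoLoco peptide (10 nM) from Gαi1 (50 nM). Compounds were incubated 10 min at room temperature in Tris pH 7.5 buffer containing 150 mM NaCl, 0.1 mM GDP and 0.05% NP40; unlabeled peptide titration served as control.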

The nature of experiment [8]: qHTS Assay for Identification of Small Molecule Agonists for Thrombopoietin (TPO) Signaling Pathway (AID 917; active = well fitted curve in the direction sought with a large enough effect; an effect the other way counts as inactive or inconclusive; also: % is scaled to controls: 0 for no effect and ±100 for the full control effect). The settings on record: TPO signaling pathway reporter cells, agonist qHTS, stimulated with TPO at its EC50; series mostly up to 38.5 µM. The method, boiled down:
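Luciferase reporter (Glycoprotein IIb promoter) in IL-3-deprived Ba/F3 cells carrying human TPO receptor; compounds co-added with 26 pM TPO, incubated 24 h, 37 C. Steadylite luminescence measured after 10 min.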

The target of experiment [9] is Muscarinic acetylcholine receptor M1 (Rattus norvegicus) (UniProt P08482). Nature of the experiment: qHTS Assay for Antagonists of Acetylcholine Muscarinic M1 Receptor: Kinetic Measurement of Intracellular Calcium Response (AID 943; active = well fitted curve in the direction sought with a large enough effect; an effect the other way counts as inactive or inconclusive;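 also: Fluo-4 calcium signal as peak divided by basal fluorescence over 4 min; nearly all actives have a fitted effect of over 75% in size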). The settings on record: M1-expressing cells, kinetic intracellular calcium fluorescence; series mostly up to 35.3 µM. The method, boiled down:
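Read-out: peak over basal Fluo-4 fluorescence, kinetic at 1 Hz for 4 min after EC80 carbachol (100 nM final). Rat M1-CHO cells, dye loaded 1 h at 37C, compound added 10 min before agonist.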

Experiment [10] addresses Pyruvate kinase (Leishmania mexicana) (UniProt Q27686). Nature of the experiment: qHTS Validation Assay for Inhibitors of Leishmania Mexicana Pyruvate Kinase (AID 945; active = well fitted curve in the direction sought with a large enough effect; an effect the other way counts as inactive or inconclusive;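 also: 0% = DMSO only neutral control wells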). The settings on record: purified L. mexicana pyruvate kinase, enzyme activity, E451W mutant enzyme; series mostly up to 57.5 µM. In a few lines:
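Purified LmPYK (E451W mutant, 0.2 nM) was incubated 1 h at room temperature with 0.5 mM PEP and 0.1 mM ADP in 50 mM imidazole pH 7.2, 50 mM KCl, 7 mM MgCl2; ATP formed was read by PKLight luminescence, normalized to DMSO wells.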

The target in experiment [11] is Pyruvate kinase PKM (Homo sapiens) (UniProt P14618). In words: qHTS Assay for Activators of Human Muscle Pyruvate Kinase (AID 954; active = well fitted curve in the direction sought with a large enough effect, not every such curve was filed as active;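 also: 0% = uninhibited enzyme and -100% = no enzyme or full thiadiazolimine inhibition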). The following applies: purified human muscle pyruvate kinase, luciferase-coupled luminescence, 1 h; series mostly up to 57.5 µM. The method, boiled down: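 A coupled luminescent readout tracked ATP made from ADP by purified PKM2. Final conditions included 0.1 nM enzyme, PEP and ADP at 0.5 and 0.1 mM, pH 7.2 imidazole buffer with BSA, and a one-hour room-temperature reaction.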
Chain of Pyruvate kinase PKM (Homo sapiens) (P14618 whole entry, looked up): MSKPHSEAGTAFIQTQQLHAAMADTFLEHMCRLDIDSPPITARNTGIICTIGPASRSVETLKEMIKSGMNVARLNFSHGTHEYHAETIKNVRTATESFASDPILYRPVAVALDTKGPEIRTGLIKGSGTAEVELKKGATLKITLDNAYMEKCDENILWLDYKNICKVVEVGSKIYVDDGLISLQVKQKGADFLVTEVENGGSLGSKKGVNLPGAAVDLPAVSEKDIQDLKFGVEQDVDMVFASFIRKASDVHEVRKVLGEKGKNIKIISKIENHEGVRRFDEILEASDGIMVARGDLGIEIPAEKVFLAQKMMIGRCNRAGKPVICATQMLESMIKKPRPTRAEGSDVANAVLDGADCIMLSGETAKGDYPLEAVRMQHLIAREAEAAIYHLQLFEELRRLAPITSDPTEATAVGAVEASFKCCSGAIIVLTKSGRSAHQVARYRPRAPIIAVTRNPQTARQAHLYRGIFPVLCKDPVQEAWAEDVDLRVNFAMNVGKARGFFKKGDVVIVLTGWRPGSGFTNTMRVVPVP

The target of experiment [12] is Alpha-galactosidase A (Homo sapiens) (UniProt P06280). Nature of the experiment: Counterscreen for Glucocerebrosidase Inhibitors: qHTS Assay for Human alpha-Galactosidase at pH 4.5 (AID 992; active = well fitted curve in the direction sought with a large enough effect; an effect the other way counts as inactive or inconclusive; also: 0% is about no effect). The following applies: purified enzyme, fluorogenic substrate; series mostly up to 76.9 µM. The method, boiled down: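 Citrate buffer pH 4.5, Tween-20 0.005%. Enzyme 2 nM, substrate 80 uM, 20 min RT. Stop pH 10. Fluorescence Ex 365/Em 440. AC50 by Hill fit.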
Chain of Alpha-galactosidase A (Homo sapiens) (P06280 whole entry, looked up): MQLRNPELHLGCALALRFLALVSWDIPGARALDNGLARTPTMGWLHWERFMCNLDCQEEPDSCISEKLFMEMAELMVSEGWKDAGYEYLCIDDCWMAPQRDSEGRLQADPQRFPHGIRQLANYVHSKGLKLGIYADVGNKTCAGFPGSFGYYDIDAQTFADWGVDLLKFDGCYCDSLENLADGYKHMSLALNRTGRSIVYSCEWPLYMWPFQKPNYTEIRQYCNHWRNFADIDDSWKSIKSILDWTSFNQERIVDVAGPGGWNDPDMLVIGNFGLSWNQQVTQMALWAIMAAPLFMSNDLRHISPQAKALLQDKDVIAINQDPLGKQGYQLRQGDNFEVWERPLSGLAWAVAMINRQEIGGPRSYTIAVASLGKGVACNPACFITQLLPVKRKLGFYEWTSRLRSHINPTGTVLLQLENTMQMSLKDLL

For experiment [13], the target named is alpha-glucosidase (Oryza sativa, rice) (UniProt Q653V4). Nature of the experiment: Counterscreen for Glucocerebrosidase Inhibitors: qHTS Assay for Rice alpha-Glucosidase at pH 5.0 (AID 997; active = well fitted curve in the direction sought with a large enough effect; an effect the other way counts as inactive or inconclusive;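 also: 0% = full activity with enzyme and -100% = basal without enzyme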). The following applies: rice alpha-glucosidase enzyme activity; series mostly up to 76.9 µM. The method, boiled down:
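Endpoint fluorogenic assay at pH 5.0: compounds (0.7 nM to 77 uM) titrated against 4 nM rice enzyme and 400 uM 4-MU-alpha-glucoside for 20 min at room temperature; NaOH/glycine stop, read ex 365/em 440 nm, Hill-fitted AC50.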

The target of experiment [14] is 3',5'-cyclic-AMP phosphodiesterase 4B (Homo sapiens) (UniProt Q07343). Nature of the experiment: qHTS Assay for Inhibitors of PDE-IV (AID 607; active = well fitted activation curve with a large enough effect in the main read-out, with a control signal flat, not every such curve was filed as active; also: % of control where 0% means no effect). The settings on record: HEK293 ACTOne CNG channel cells, membrane potential fluorescence; series mostly up to 22.9 µM. In a few lines: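 ACTOne HEK293 cells carry a modified cAMP-gated CNG channel and express endogenous PDE4; plated 1000 cells/well, compounds up to 22.9 uM final. Membrane-potential dye fluorescence (ex 535/em 590) was read; parental cells received 10 uM forskolin + 100 uM RO 20-1724.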
Chain of 3',5'-cyclic-AMP phosphodiesterase 4B (Homo sapiens) (Q07343 whole entry, looked up): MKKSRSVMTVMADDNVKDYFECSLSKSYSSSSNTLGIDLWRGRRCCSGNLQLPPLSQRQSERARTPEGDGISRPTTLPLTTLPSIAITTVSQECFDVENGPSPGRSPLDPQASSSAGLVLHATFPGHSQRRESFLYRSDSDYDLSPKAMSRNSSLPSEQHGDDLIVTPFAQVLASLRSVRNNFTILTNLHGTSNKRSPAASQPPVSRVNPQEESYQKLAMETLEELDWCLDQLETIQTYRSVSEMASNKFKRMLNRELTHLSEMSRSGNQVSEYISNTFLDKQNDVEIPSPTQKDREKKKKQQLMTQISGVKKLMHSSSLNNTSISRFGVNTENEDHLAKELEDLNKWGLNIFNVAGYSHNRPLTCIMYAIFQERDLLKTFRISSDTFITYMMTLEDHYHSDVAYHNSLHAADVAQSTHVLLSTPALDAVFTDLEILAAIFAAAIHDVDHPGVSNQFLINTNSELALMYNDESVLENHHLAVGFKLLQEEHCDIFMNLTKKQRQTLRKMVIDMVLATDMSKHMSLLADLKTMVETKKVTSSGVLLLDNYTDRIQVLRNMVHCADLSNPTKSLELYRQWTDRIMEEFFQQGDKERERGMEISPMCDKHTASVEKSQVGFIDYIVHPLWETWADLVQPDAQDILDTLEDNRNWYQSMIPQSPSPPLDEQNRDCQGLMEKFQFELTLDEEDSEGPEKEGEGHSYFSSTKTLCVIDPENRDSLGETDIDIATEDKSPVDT

For experiment [15], the target named is Tyrosyl-DNA phosphodiesterase 1 (Homo sapiens) (UniProt Q9NUW8). Nature of the experiment: Confirmation Assay for Inhibitors of Tyrosyl-DNA Phosphodiesterase (TDP1) (AID 489007; active = well fitted curve in the direction sought with a large enough effect; an effect the other way counts as inactive or inconclusive; also: potency is read from the fitted curve at half-maximal effect; nearly all actives have a fitted effect of over 40% in size). The following applies: recombinant human TDP1 enzymatic activity, dose-response. In a few lines:
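AlphaScreen read-out: streptavidin donor and anti-FITC acceptor beads (10 ug/ml) bind intact substrate, so Tdp1 removal of tyrosine-FITC lowers signal. Enzyme 1 nM, substrate 15 nM, 5 min reaction at room temperature after 15 min compound preincubation.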

In experiment [16] the target is Cytochrome P450 3A4 (Homo sapiens) (UniProt P08684). In words: qHTS Assay for Activators of Cytochrome P450 3A4 (AID 885; active = well fitted curve in the direction sought with a large enough effect; an effect the other way counts as inactive or inconclusive; also: nearly all actives have a fitted effect of over 65% in size). The following applies: recombinant CYP3A4, Luciferin-PPXE luminescence, 60 min; series mostly up to 57.1 µM. The method, boiled down:
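CYP3A4 activity: Luciferin-PPXE O-dealkylation, 25uM substrate, 200mM KPO4, RT throughout. Read-out is luciferase luminescence; higher values reflect activation.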

The structures appear in SMILES notation. Unmarked numbers belong to inactive results. Records with an inconclusive call do not appear. Calls of active or inactive are those of the source. Unless noted, calls follow the shape of the dose curve; as a rule, active = well fitted curve in either direction with a large enough effect (not every such curve was filed as active); inconclusive = small, poorly fitted or top-dose-only effect, or another doubt; inactive = flat fitted curve, though single readings scatter.

Chain of Muscarinic acetylcholine receptor M1 (Rattus norvegicus) (P08482 whole entry, looked up): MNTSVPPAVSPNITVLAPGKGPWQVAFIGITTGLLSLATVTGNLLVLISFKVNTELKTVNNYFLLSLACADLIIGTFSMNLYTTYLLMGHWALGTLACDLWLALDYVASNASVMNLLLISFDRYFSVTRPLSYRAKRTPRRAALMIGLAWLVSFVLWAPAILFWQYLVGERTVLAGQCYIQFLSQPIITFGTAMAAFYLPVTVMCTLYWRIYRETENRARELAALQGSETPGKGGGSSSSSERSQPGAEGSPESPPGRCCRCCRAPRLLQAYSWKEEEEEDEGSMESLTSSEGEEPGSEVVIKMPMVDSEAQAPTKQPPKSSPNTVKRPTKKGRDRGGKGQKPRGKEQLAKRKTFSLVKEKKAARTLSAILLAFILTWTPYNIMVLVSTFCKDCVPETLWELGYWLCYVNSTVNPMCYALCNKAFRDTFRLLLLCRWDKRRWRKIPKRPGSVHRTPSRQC
Chain of Cytochrome P450 3A4 (Homo sapiens) (P08684 whole entry, looked up): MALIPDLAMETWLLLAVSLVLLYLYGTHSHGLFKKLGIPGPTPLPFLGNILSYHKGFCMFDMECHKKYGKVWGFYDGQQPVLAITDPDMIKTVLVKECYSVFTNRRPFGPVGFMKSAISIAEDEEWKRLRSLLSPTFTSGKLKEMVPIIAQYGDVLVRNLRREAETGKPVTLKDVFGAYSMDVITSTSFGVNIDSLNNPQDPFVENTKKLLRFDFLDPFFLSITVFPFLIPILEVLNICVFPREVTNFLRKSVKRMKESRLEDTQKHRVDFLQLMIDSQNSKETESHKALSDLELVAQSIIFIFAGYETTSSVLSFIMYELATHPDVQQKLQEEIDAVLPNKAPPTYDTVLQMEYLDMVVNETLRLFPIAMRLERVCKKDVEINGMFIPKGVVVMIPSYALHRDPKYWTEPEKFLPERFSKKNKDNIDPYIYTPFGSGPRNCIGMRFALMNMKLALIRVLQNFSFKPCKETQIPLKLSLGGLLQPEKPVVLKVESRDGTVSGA
Chain of Guanine nucleotide-binding protein G(i) subunit alpha-1 (Homo sapiens) (P63096 whole entry, looked up): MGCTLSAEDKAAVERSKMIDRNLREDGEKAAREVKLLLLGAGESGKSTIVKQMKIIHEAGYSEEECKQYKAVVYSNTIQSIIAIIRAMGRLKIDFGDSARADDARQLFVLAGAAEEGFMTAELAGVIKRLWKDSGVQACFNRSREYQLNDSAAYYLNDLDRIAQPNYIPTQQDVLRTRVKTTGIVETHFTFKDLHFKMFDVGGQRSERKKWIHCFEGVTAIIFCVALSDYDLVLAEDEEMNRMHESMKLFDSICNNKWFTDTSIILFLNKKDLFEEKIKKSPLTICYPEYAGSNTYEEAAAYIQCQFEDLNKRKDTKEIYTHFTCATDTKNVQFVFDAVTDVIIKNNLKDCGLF
Chain of Pyruvate kinase (Leishmania mexicana) (Q27686 2-499 E452W): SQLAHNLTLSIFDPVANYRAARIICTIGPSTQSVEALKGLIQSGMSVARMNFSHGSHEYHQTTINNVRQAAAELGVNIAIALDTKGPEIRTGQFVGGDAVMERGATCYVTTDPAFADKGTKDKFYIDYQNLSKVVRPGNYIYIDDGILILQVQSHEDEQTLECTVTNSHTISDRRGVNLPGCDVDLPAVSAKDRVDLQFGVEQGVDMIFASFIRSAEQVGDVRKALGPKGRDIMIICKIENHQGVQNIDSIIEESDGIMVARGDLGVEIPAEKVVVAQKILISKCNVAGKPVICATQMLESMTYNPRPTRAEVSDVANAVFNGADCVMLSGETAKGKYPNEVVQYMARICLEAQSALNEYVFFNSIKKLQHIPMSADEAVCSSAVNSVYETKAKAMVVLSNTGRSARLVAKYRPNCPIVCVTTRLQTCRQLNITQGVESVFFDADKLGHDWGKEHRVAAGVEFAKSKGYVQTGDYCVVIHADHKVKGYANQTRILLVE
Chain of Tyrosyl-DNA phosphodiesterase 1 (Homo sapiens) (Q9NUW8 whole entry, looked up): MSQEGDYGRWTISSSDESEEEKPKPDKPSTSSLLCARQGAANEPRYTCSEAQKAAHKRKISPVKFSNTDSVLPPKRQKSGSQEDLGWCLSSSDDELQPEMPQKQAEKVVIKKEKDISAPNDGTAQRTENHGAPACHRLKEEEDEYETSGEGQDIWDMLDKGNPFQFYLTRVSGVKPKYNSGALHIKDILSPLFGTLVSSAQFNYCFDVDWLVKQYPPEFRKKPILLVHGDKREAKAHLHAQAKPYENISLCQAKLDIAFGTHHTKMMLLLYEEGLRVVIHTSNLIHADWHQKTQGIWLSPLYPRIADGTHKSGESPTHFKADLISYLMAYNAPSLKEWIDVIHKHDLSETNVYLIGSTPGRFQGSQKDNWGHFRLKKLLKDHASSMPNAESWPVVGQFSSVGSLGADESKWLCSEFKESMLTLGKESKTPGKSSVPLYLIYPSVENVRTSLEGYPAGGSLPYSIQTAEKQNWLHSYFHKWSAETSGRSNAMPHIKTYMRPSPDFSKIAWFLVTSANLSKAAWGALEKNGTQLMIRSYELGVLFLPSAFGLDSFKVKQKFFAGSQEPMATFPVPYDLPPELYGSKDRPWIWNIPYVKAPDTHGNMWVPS

For `Fc1ccccc1/C=N/n1cnnc1`, the figures for the activity change, negative = inhibition in experiment [1] and in [2] were 3.64% and 1.1%, respectively. Moreover, the activity, negative = inhibition in experiment [3] was 2.69%. Besides, in experiment [4], the Potency was above 20.6 µM.

For `Cc1nc(NCCO)c(C#N)c2c1COC(C)(C)C2`, the results for the activity change, negative = inhibition in experiment [1] and in [2] were -5.08% and 2.21%, respectively. In addition, the activity, negative = inhibition in experiment [3] was 4.18%. The Potency in experiment [4] is above 20.6 µM.

As to `CCCCCC[C@@H]([C@H](C)O)n1cnc2c(N)ncnc21`, the results for the activity change, negative = inhibition in experiment [1] and in [2] were -20.5% [at 38 µM] and -4.53% [at 38 µM], respectively. In addition, the activity, negative = inhibition in experiment [3] was 25.6% [at 38 µM]. Further, the Potency in experiment [4] and in experiment [5] was above 46 µM each time. The Potency result in [6], in [8], in experiment [9] and in [10] was “inactive” throughout. Moreover, the call in experiment [7], in experiment [11], in experiment [12] and in experiment [13] was inactive.

In the case of `Nc1ncn([C@@H]2O[C@@H](CO)[C@@H](O)[C@H]2O)c(=O)n1`, the values for the activity change, negative = inhibition in [1] and in experiment [2] were -29.6% [at 38 µM] and -6.36% [at 38 µM], respectively. In experiment [3], the activity, negative = inhibition is 2.98% [at 38 µM]. In addition, the Potency in experiment [4] and in [5] was above 46 µM each time. Besides, the Potency result in experiment [6] and in [14] was “inactive” throughout.

Take `Cc1cc(N2CCCCC2)nc2ccc(Cc3ccc4nc(N5CCCCC5)cc(C)c4c3)cc12`: the activity change, negative = inhibition is -0.0465% [at 7.69 µM] in experiment [1], -1.68% [at 7.69 µM] in experiment [2] and 13.5% [at 11.4 µM] in experiment [6]. The activity, negative = inhibition in experiment [3] was 8.27% [at 7.69 µM]. For the same molecule, the figures for the Potency in experiment [4] and in experiment [5] were above 46 µM and above 9.22 µM, respectively.

`Cc1ccc(C)n1Cc1ccc(C(=O)O)cc1`: the activity change, negative = inhibition is 2.78% in experiment [1] and -7.86% in experiment [2]. Besides, the activity, negative = inhibition in [3] is 6%. For the same molecule, the Potency in experiment [4] is above 20.6 µM; in experiment [15], 1.41 µM (active).

Consider `O=C(C[N+]12CN3CN(CN(C3)C1)C2)c1ccc(-c2ccccc2)cc1`, for which the activity change, negative = inhibition in experiment [1] was 8.23% [at 7.69 µM]; in experiment [2] it was -2.51% [at 7.69 µM]; in [6], -2.86% [at 11.4 µM]. In addition, in [3], the activity, negative = inhibition was 0.439% [at 7.69 µM]. In addition, the Potency in [4] was above 46 µM; in [5], above 9.22 µM. Further, the Potency result in [14] is “inactive”. Further, in experiment [16], the activity change, positive = activation is -51.5% [at 11.4 µM].

Consider `Cc1ccc(C2C(C(=O)c3cc4ccccc4o3)=C(O)C(=O)N2CCCN(C)C)cc1` (centres undefined), for which the activity change, negative = inhibition was 4.95% in experiment [1] and -2.86% in [2]. Besides, in experiment [3], the activity, negative = inhibition is 1.75%. Further, the Potency in [4] is above 20.6 µM.

For the molecule `CCCCCOc1ccccc1C(=O)NCC(=O)O`, the activity change, negative = inhibition in experiment [1] was 1.59%; in [2], 0.449%. Besides, the activity, negative = inhibition in experiment [3] is 9.43%. Moreover, in experiment [4], the Potency was above 20.6 µM.

Turning to `CN1CCc2c(n(CC(O)CN3C(=O)c4ccccc4S3(=O)=O)c3ccccc23)C1=O` (centres undefined), the activity change, negative = inhibition is 27.1% in experiment [1] and 6.52% in experiment [2]. Also, in experiment [3], the activity, negative = inhibition is -6.51%. The Potency in [4] was above 20.6 µM.

The values are drawn from PubChem BioAssay (NCATS).
